HPGD inh: HPGD (human) dehydrogenase inhibition; 150,000 tested, 4.3% active; Potency, µM, for the others: at the highest dose activity change, negative = inhibition, hits mostly inhibitors; purified HPGD, NADH fluorescence kinetic, PGE2 substrate; AID 894; P15428; active = well fitted inhibition curve with a large enough effect, not every such curve was filed as active; inconclusive = small, poorly fitted or top-dose-only effect, or another doubt; inactive = no such curve, though single readings can be large or run the other way; note: potency is the fitted concentration of half-maximal effect
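NADH formation kinetics: reaction with 30 uM PGE2 and 1 mM NAD+ (final), 20 nM enzyme, Tris-HCl pH 8 with Tween 20, after 15 min compound preincubation at room temperature. Fluorescence change, last versus first of five reads.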
IMPase Li cell: cell-permeable IMPase inhibitors with lithium potentiation | CHO-M1 cells, IP1 TR-FRET (IP-One), carbachol + lithium | Potency, µM (top dose mostly 59.4 µM), for the others: top-dose activity, negative = IMPase inhibition, usual class: inhibitors | 210,000 tested, 0.35% active | AID 1457;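 note: IP1 builds up when IMPase is blocked and the TR-FRET signal falls; potency is the fitted concentration of half-maximal effect; plate controls were basal vehicle for no effect and high inhibitor control for full effect; nearly all actives have a fitted effect of over 50% in size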
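IP1 accumulation measured by competitive TR-FRET in lysed CHO-M1 cells after 30 min compound exposure at 37C, with a small lithium addition to potentiate weak responses. Hill-equation AC50 from ratio and donor-channel data.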
ALDH1A1 inh: inhibitors of human aldehyde dehydrogenase 1A1; 220,000 tested, 7.3% active; Purified ALDH1A1, NADH fluorescence, propionaldehyde substrate; P00352; Potency, µM (top dose mostly 75.3 µM), for inactives: top-dose activity, negative = inhibition, actives largely listed as inhibitors; AID 1030; active = well fitted inhibition curve with a large enough effect, not every such curve was filed as active; inconclusive = small, poorly fitted or top-dose-only effect, or another doubt; inactive = no such curve, though single readings can be large or run the other way;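 note: potency is the fitted concentration of half-maximal effect; plate controls were no enzyme wells and a reference inhibitor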
PNC assembly inh: perinucleolar compartment assembly inhibition; AID 2417; 140,000 tested, 3.1% active; PC3M PTB-GFP, PNC prevalence imaging, 16 h; stronger effect = lower value; activity change (PNC), negative = inhibition, % at 10 µM;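 active = readout at or below -70, meaning at least 70% loss of cells showing the perinucleolar compartment, a nuclear body marking cancer cells; inconclusive = readout between -30 and a set limit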;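 note: plate controls were DMSO wells for no effect and camptothecin positive control wells for full effect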
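Read-out is percentage of cells bearing a perinucleolar compartment, from automated 20x imaging of fixed, Hoechst-stained PC3M PTB-GFP cells. Cells were seeded 4 h, then exposed 16 h to compound (23 nl of library stock) in duplicate plates.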
IMPase inh: membrane-permeable compound that blocks inositol monophosphatase | P97697 | CHO-M1 cells, IP1 accumulation, HTRF TR-FRET ratio | inhibition (IP1 accumulation), % at 46.1 µM | 120,000 tested, under 10 active | AID 901; active = well fitted curve in the direction sought with a large enough effect in the signal ratio, not every such curve was filed as active; inconclusive = small, poorly fitted or top-dose-only effect, or a change in a side signal; inactive = no such curve, though single readings can be large or run the other way; the % refers to the signal ratio;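 note: cells stimulated with carbachol in lithium chloride buffer; plate controls were DMSO basal wells for no effect and reference inhibitor wells for full effect; higher means more IMPase inhibition seen as more IP1 and lower FRET ratio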
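Seeded CHO-M1 cells were dosed with compound at up to 46 uM, stimulated with carbachol for 30 min, then lysed in IP-One detection reagents. Higher IP1 lowers the TR-FRET signal.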
12-hLO inh: blocks human 12-lipoxygenase activity | P18054 | 150,000 tested, 0.12% active | Potency, µM (titrated, usually from 57.1 µM), for the others: at the top dose activity change, negative = inhibition, usual class: inhibitors | purified 12-hLO, xylenol orange hydroperoxide absorbance | AID 1452; note: potency is the fitted concentration of half-maximal effect; nearly all actives have a fitted effect of over 55% in size
Target sequence (P18054 whole entry, looked up): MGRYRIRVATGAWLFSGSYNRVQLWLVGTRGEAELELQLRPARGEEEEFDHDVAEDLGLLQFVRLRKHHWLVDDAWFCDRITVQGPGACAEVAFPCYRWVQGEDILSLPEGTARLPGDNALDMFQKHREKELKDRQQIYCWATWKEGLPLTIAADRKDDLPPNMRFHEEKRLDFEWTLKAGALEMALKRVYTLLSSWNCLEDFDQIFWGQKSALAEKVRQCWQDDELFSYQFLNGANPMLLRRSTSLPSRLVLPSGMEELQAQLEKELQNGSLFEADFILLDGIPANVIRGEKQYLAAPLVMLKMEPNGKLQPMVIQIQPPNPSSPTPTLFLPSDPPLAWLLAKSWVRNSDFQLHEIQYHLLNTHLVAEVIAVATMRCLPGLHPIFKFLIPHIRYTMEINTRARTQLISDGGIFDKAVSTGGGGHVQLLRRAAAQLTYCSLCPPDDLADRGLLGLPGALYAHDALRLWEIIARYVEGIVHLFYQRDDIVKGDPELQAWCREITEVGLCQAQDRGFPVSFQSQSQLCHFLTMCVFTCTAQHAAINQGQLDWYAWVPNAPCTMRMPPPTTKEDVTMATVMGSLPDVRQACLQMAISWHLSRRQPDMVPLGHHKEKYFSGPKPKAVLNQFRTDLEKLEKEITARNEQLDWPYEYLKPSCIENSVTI
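Hydroperoxide output read as Fe(III)-xylenol orange absorbance, 573-to-405 nm ratio, after 30 min reaction with 40 uM arachidonic acid. Enzyme: 150 nM purified human 12hLO, 15 min compound preincubation; 25 mM Hepes pH 7.0, room temperature.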
An asterisk follows results filed as active; ? = inconclusive; · = not tested or not shown; [ ] = another dose, or the depositor's remark. Hits are enriched below; roughly 11% of the tested compounds scored in any of these assays. Unless noted, calls come from the whole dose curve; as a rule, active = well fitted curve in the direction sought with a large enough effect; inconclusive = small, poorly fitted or top-dose-only effect, or another doubt; inactive = no such curve, though single readings can be large; an effect the other way counts as inactive or inconclusive. Unless noted, % is set by controls: 0 for no effect and ±100 for the full control effect.

SMILES	HPGD inh	IMPase Li cell	ALDH1A1 inh	PNC assembly inh	IMPase inh	12-hLO inh
O=C(C(=O)N1CCc2ccccc2C1)c1cn(CC(=O)N2CCCC2)c2ccccc12	-3%	0%	6%	16	-9	-1%
CCCCS(=O)CC(O)CSc1nc(-c2ccc(OC)cc2)cc(-c2ccccc2)c1C#N (stereo not given)	·	·	·	·	-3	·
Cc1nc2ccccc2c2oc(C(=O)N3CCc4ccccc4C3)cc12	-10%	17%[38.3 µM]	25µM*	7	17	-4%
NCCNC(=S)S	3.5µM*	-1%	3.2µM*	·	·	-4%[11.4 µM]
CCOC(=O)C1=NN(C(=O)c2ccccc2)C(O)(c2ccc(C)cc2)C1 (stereo not given)	-5%	-5%	-8%	-95*	·	-6%
CCCCNC(=O)CSc1nc2cc3c(cc2c(=O)n1Cc1ccco1)OCO3	·	9%	?	·	·	·
Cc1nn(Cc2ccccc2)c(Cl)c1C(=O)OCc1nnc(-c2ccccc2)o1	13µM*	13%[38.3 µM]	2%	-13	19	1%
COc1ccc(/C=C/C(=O)c2cccs2)c(OC)c1	?	15%	?	·	3	-2%
CN(C)c1ccc(N2C(=O)CC(Nc3ccc(N4CCOCC4)cc3)C2=O)cc1 (stereo not given)	1%	3%	?	?	9	-7%
Cc1cc(N2C(=O)C(O)=C(C(=O)c3cccs3)C2c2ccccc2)no1 (stereo not given)	-2%	14µM*	-3%	34	?	6%
CN(CCC#N)S(=O)(=O)c1ccc2[nH]cc(C(=O)NCCc3ccccc3)c(=O)c2c1	?	2%	25µM*	58	·	-2%
O=C(CSc1nnc(-c2ccccc2Br)o1)N1CCN(C(=O)c2ccco2)CC1	28µM*	-10%[38.3 µM]	8.9µM*	-1	2	3%
Cc1ccc(S(=O)(=O)N(C)C)cc1NC(=O)CCc1c[nH]c2ccccc12	·	7%	4.5µM*	·	·	·
Cc1csc(NC(=O)CCCSc2nc3ccccc3s2)n1	14µM*	43%[38.3 µM]	10µM*	-5	-16	?
CC(C)(C)NS(=O)(=O)c1ccc(Oc2ncc(C(F)(F)F)cc2Cl)cc1	-5%	31%[38.3 µM]	-5%	16	3[1.84 µM]	2%
COCCCNc1nc(=S)[nH]c2cc(OC)c(OC)cc12	14µM*	-14%[38.3 µM]	-8%	-7	-3	-9%
COc1cc2c(cc1OC)C1=C(C#N)CCC(=NC(=O)c3ccc(Cl)cc3)N1CC2	14µM*	-21%[38.3 µM]	-11%	58	-4	5%
O=[N+]([O-])c1ccc(N=Cc2ccc(Br)c([N+](=O)[O-])c2)cc1	-17%	-10%	7.9µM*	15	·	3%
OC1(c2ccccc2F)CCN(Cc2nnnn2Cc2ccc(F)cc2)CC1	·	2%	0%	·	·	·
COCCNCC(=O)N1CCCCCC1	·	16%	4µM*	·	·	·
CO[C@@H]1/C=C\O[C@]2(C)Oc3c(C)c(O)c4c(O)c(c(CN5CCN(C)CC5)c(O)c4c3C2=O)NC(=O)/C(C)=C\C=C[C@@H](C)[C@@H](O)[C@H](C)[C@@H](O)[C@H](C)[C@H](OC(C)=O)[C@@H]1C	·	·	·	·	·	-8%[11.4 µM]
O=C(/C=C/C(=O)Oc1ccccc1C(=O)O)Oc1ccccc1C(=O)O	?	9%	-9%	·	·	3%
CCCCCCSc1nnc2c(n1)OC(C)Nc1ccc(Br)cc1-2 (stereo not given)	·	·	·	·	6	·
Cc1ccc(NC(=O)C(C)Sc2nnc(-c3cccnc3)o2)cc1 (stereo not given)	-27%	-2%[38.3 µM]	2%	-29	10	-2%
Cc1cccc(Cn2c(CN3CCN(Cc4ccccc4)CC3)nc3c2c(=O)[nH]c(=O)n3C)c1	-6%	20%[38.3 µM]	-2%	37	16	-9%
Cc1ccc(SCC2(O)CCN(S(=O)(=O)c3ccc(Cl)cc3)CC2)cc1	-9%	13%	?	-100*	-9	-21%

Source: PubChem (National Center for Advancing Translational Sciences (NCATS))
